Consider 16 sequences from the supplement of paper PMC10338343.

± gives the standard deviation. A value given as a limit tells only on which side of the number the result lay.
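Further: 1 nM active piRISC with 0.1 nM target library at 33 °C single turnover.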

For one experiment, the system named is MILI (PIWIL2) piRISC loaded with L1MC piRNA (26 nt). The experiment in a line: pre-steady-state target cleavage rate (min^-1); guide: L1MC piRNA 5'p-UAACUAAAUACUAUGCAAGCUGUAGG; MIWI and MILI are mouse PIWI proteins and EfPiwi is from a freshwater sponge; tags in brackets are library labels; higher = faster piRNA-guided slicing of the target. The note with it: auxiliary factor: 500 nM mouse GTSF1. An outline of the steps:
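In HEPES–potassium acetate buffer at 33 °C, […] transcribed, DNA-blocked target RNA library was mixed with 1 nM active affinity-purified piRISC carrying one synthetic guide, with or without 500 nM GTSF1 partner protein, for 0–8 or 0–960 min. Uncleaved targets were sequenced and normalised to depth and to weakly complementary targets; three trials were pooled and k3 was capped at 0.0001 min^-1. The pre-steady-state cleavage rate followed from a burst-and-steady-state fit.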
Take UCCUGGAUGUGCUUGCAUUGUAUUUUGUUA: the “pre-steady-state target cleavage rate” value worked out at 0.0555 ± 0.015.

Take UCCUGCUACAGCUUGCAUAGAUAUUAGUUA: the “pre-steady-state target cleavage rate” value is 0.0176 ± 0.0073.

In the case of UCCUGGAUGUGCUAGCAUAGUAUUUACUUA, the “pre-steady-state target cleavage rate” value amounted to 0.0865 ± 0.019.

As for UCCUGGUACUCGUUGCAUAGUAUUUAGUAA, the “pre-steady-state target cleavage rate” value was 0.0635 ± 0.029.

On to UCCUCCUACAGCUUGCAAUGUAUUUUCAAA, for which the “pre-steady-state target cleavage rate” value was 0.0219 ± 0.0065.

In the case of UCCUGGAUGAGCUUGCAUAGUAUAUACAAA, the “pre-steady-state target cleavage rate” value was 0.00992 ± 0.0056.

In the case of UCCUGCUACAGCUUGCAUAGUAUAUUCAAA, the “pre-steady-state target cleavage rate” value was found to be 0.209 ± 0.059.

For the sequence UCCUCCUACAGCUUGCAUCAGUAUUUAGUUA, the “pre-steady-state target cleavage rate” value was found to be 0.0234 ± 0.0093.

In the case of UCCUGGAUCAGCUUGCAAAGAAUUUAGUUA, the “pre-steady-state target cleavage rate” value came out at 0.0118 ± 0.0054.

For UCCUGGUACAGCUUGCAUACUAUUUACUUA, the “pre-steady-state target cleavage rate” value came to 0.05 ± 0.014.

Staying with this experiment, now noted: auxiliary factor: none (no GTSF1).
Consider “UCCUGGAUGUCGAAGCAUAGUAAAAUCAAA [g9:g16:cont:t1A]”, for which the “pre-steady-state target cleavage rate” value is under 0.0001.

For the sequence UCCUGGAUGUCGAUGAUAGUAUUUAGUUA, the “pre-steady-state target cleavage rate” value was under 0.0001.

For the sequence UCCUGGAUCAGCUUGCAUAGGUAUUUAGUUA, the “pre-steady-state target cleavage rate” value came to 0.00357 ± 0.0027.

As to UCCUGGAUGUCGAACGUAUCUAUUUAUGUUA, the “pre-steady-state target cleavage rate” value is under 0.0001.

As to UCCUGGUACAGCUUGCAUACAUUUUAGUUA, the “pre-steady-state target cleavage rate” value was 0.00408 ± 0.0037.

For the sequence UCCUGGUACAGCUUGCAUAGCUAUUUAGUUA, the “pre-steady-state target cleavage rate” value was 0.0041 ± 0.004.
